In the supplement of paper PMC8728848:
The full list was thinned out, with the strongest signals kept by preference.

What was measured:
Experiment in all cases: glycan array binding signal (z-score within array); higher = stronger binding
Details in all cases: glycan notation: IUPAC condensed, linker removed
[1] = target: Glc(a1-3)Glc(a1-3)Glc(a1-3)Glc
Summary of the method: (§1)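 Glycan array data were curated from 3228 arrays in the Consortium for Functional Glycomics database and kept only where the protein sequence was available. Glycan names were converted to IUPAC-condensed notation, and columns mapping to the same glycan were averaged. The binding signal is a within-array Z-score, averaged across arrays of the same protein sequence at different concentrations or buffers and across linkers. Negative Z-scores can be read as non-binding.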

[2] = target: Glc(a1-4)Glc(a1-4)Glc(a1-4)Glc(a1-4)Glc(a1-4)Glc(a1-4)Glc(a1-4)Glc(a1-4)Glc(a1-4)Glc
Summary of the method: as §1

[3] = target: Glc(b1-3)Glc(b1-3)Glc(b1-3)Glc(b1-3)Glc(b1-3)Glc
Summary of the method: as §1

[4] = target: Glc(b1-3)Glc(b1-3)Glc(b1-3)Glc(b1-3)Glc(b1-3)Glc(b1-3)Glc(b1-3)Glc(b1-3)Glc(b1-3)Glc(b1-3)Glc
Summary of the method: as §1

[5] = target: Glc(b1-3)Glc(b1-3)Glc(b1-3)Glc(b1-3)Glc(b1-3)Glc(b1-3)Glc(b1-3)Glc(b1-3)Glc(b1-3)Glc(b1-3)Glc(b1-3)Glc
Summary of the method: as §1

[6] = target: Glc(b1-3)Glc(b1-3)Glc(b1-3)Glc(b1-3)Glc(b1-3)Glc(b1-3)Glc(b1-3)Glc(b1-3)Glc(b1-3)Glc(b1-3)Glc(b1-3)Glc(b1-3)Glc
Summary of the method: as §1

[7] = target: Glc(b1-4)Glc(b1-4)Glc(b1-4)Glc(b1-4)Glc(b1-4)Glc(b1-4)Glc
Summary of the method: as §1

[8] = target: Glc(a1-3)Glc(a1-3)Glc(a1-3)Glc(a1-3)Glc
Summary of the method: as §1

[9] = target: Glc(a1-3)Glc(a1-3)Glc(a1-3)Glc(a1-3)Glc(a1-3)Glc(a1-3)Glc(a1-3)Glc(a1-3)Glc(a1-3)Glc(a1-3)Glc(a1-3)Glc
Summary of the method: as §1

[10] = target: Glc(b1-2)Glc(b1-2)Glc(b1-2)Glc
Summary of the method: as §1

[11] = target: Glc(b1-2)Glc(b1-2)Glc(b1-2)Glc(b1-2)Glc(b1-2)Glc(b1-2)Glc(b1-2)Glc(b1-2)Glc
Summary of the method: as §1

[12] = target: Glc(b1-3)Glc(b1-3)[Glc(b1-6)]Glc(b1-3)Glc(b1-3)Glc(b1-3)Glc(b1-3)Glc(b1-3)Glc(b1-3)Glc
Summary of the method: as §1

[13] = target: Glc(b1-4)Glc(b1-4)Glc
Summary of the method: as §1

[14] = target: Glc(b1-4)Glc(b1-4)Glc(b1-4)Glc(b1-4)Glc(b1-4)Glc(b1-4)Glc(b1-4)Glc
Summary of the method: as §1

[15] = target: Glc(b1-6)Glc(b1-6)Glc(b1-6)Glc
Summary of the method: as §1

[16] = target: Xyl(b1-4)Xyl(b1-4)Xyl(b1-4)Xyl(b1-4)Xyl(b1-4)Xyl
Summary of the method: as §1

[17] = target: Glc(a1-3)Glc(a1-3)Man(a1-2)Man(a1-2)Man(a1-3)[Man(a1-3)[Man(a1-6)]Man(a1-6)]Man(b1-4)GlcNAc
Summary of the method: as §1

[18] = target: Glc(a1-4)Glc(a1-4)Glc(a1-4)Glc(a1-4)Glc
Summary of the method: as §1

[19] = target: Glc(a1-4)Glc(a1-4)Glc(a1-4)Glc(a1-4)Glc(a1-4)Glc(a1-4)Glc
Summary of the method: as §1

[20] = target: Glc(b1-3)Glc(b1-3)Glc(b1-3)Glc
Summary of the method: as §1

[21] = target: Glc(a1-4)Glc
Summary of the method: as §1

[22] = target: Glc(a1-6)Glc
Summary of the method: as §1

[23] = target: Glc(b1-2)Glc(b1-2)Glc(b1-2)Glc(b1-2)Glc
Summary of the method: as §1

[24] = target: Glc(b1-3)Glc(b1-3)Glc(b1-3)Glc(b1-3)Glc
Summary of the method: as §1

[25] = target: Glc(b1-3)Glc(b1-3)Glc(b1-3)Glc(b1-3)Glc(b1-3)Glc(b1-3)Glc(b1-3)[Glc(b1-6)]Glc(b1-3)Glc
Summary of the method: as §1

[26] = target: Glc(b1-4)Glc(b1-4)Glc(b1-4)Glc(b1-4)Glc(b1-4)Glc(b1-4)Glc(b1-4)Glc(b1-4)Glc
Summary of the method: as §1

[27] = target: Glc(b1-6)Glc(b1-6)Glc(b1-6)Glc(b1-6)Glc(b1-6)Glc(b1-6)Glc(b1-6)Glc
Summary of the method: as §1

[28] = target: Glc(b1-6)Glc(b1-6)Glc(b1-6)Glc(b1-6)Glc(b1-6)Glc(b1-6)Glc(b1-6)Glc(b1-6)Glc
Summary of the method: as §1

[29] = target: Man(b1-4)Man(b1-4)Man(b1-4)Man
Summary of the method: as §1

[30] = target: Glc(a1-6)Glc(a1-6)Glc(a1-6)Glc(a1-6)Glc(a1-6)Glc(a1-6)Glc(a1-6)Glc
Summary of the method: as §1

[31] = target: Glc(b1-2)Glc(b1-2)Glc(b1-2)Glc(b1-2)Glc(b1-2)Glc(b1-2)Glc(b1-2)Glc
Summary of the method: as §1

[32] = target: Glc(b1-2)Glc(b1-2)Glc(b1-2)Glc(b1-2)Glc(b1-2)Glc(b1-2)Glc(b1-2)Glc(b1-2)Glc(b1-2)Glc(b1-2)Glc
Summary of the method: as §1

[33] = target: Glc(b1-2)Glc(b1-2)Glc(b1-2)Glc(b1-2)Glc(b1-2)Glc(b1-2)Glc(b1-2)Glc(b1-2)Glc(b1-2)Glc(b1-2)Glc(b1-2)Glc(b1-2)Glc
Summary of the method: as §1

[34] = target: Glc(b1-3)Glc(b1-3)Glc(b1-3)[Glc(b1-6)]Glc(b1-3)Glc(b1-3)Glc(b1-3)Glc(b1-3)[Glc(b1-6)]Glc(b1-3)Glc
Summary of the method: as §1

[35] = target: Glc(b1-3)Glc(b1-4)Glc
Summary of the method: as §1

[36] = target: Glc(b1-6)Glc(b1-6)Glc(b1-6)Glc(b1-6)Glc(b1-6)Glc(b1-6)Glc(b1-6)Glc(b1-6)Glc(b1-6)Glc(b1-6)Glc
Summary of the method: as §1

B1: Lam16A (Thermotoga maritima), Q9WXN1 (protein)
chain: EQINNGTFDEPIVNDQANNPDEWFIWQAGDYGISGARVSDYGVRDGYAYITIADPGTDTWHIQFNQWIGLYRGKTYTISFKAKADTPRPINVKILQNHDPWTNYFAQTVNLTADWQTFTFTYTHPDDADEVVQISFELGEGTATTIYFDDVTVSPQ
glycan array binding signal (z-score) [1]: -0.373 | glycan array binding signal (z-score) [2]: -0.363 | glycan array binding signal (z-score) [3]: 1.79 | glycan array binding signal (z-score) [4]: 3.64 | glycan array binding signal (z-score) [5]: 4.46 | glycan array binding signal (z-score) [6]: 4.88 | glycan array binding signal (z-score) [7]: -0.373

B2: laminarinase (Bacillus halodurans), Q9KBL8 (protein)
chain: EETIELEGEVIPARLLSTKVKALNYDDYHNVLIDRCVEGGESIRGLGDGSWIAFHDINLEQPTNLLTVRAANENKQAVLEIRADRVDGPLVSQSVIPPTGGLQAWTTVTAQVNGETSEIRDLYLVFKGEFQLSWFSFS
glycan array binding signal (z-score) [8]: -0.688 | glycan array binding signal (z-score) [9]: -0.654 | glycan array binding signal (z-score) [10]: 0.121 | glycan array binding signal (z-score) [11]: 2.57 | glycan array binding signal (z-score) [5]: 2.38 | glycan array binding signal (z-score) [6]: 2.46 | glycan array binding signal (z-score) [12]: 2.85 | glycan array binding signal (z-score) [13]: -0.573 | glycan array binding signal (z-score) [14]: -0.428 | glycan array binding signal (z-score) [15]: -0.324 | glycan array binding signal (z-score) [16]: -0.466

B3: Malectin (Homo sapiens), Q14165 (protein)
chain: MLGAWAVEGTAVALLRLLLLLLPPAIRGPGLGVAGVAGAAGAGLPESVIWAVNAGGEAHVDVHGIHFRKDPLEGRVGRASDYGMKLPILRSNPEDQILYQTERYNEETFGYEVPIKEEGDYVLVLKFAEVYFAQSQQKVFDVRLNGHVVVKDLDIFDRVGHSTAHDEIIPMSIRKGKLSVQGEVSTFTGKLYIEFVKGYYDNPKVCALYIMAGTVDDVPKLQPHPGLEKKEEEEEEEEYDEGSNLKKQTNKNRVQSGPRTPNPYASDNSSLMFPILVAFGVFIPTLFCLCRL
glycan array binding signal (z-score) [17]: 5.02 | glycan array binding signal (z-score) [18]: -0.172 | glycan array binding signal (z-score) [19]: -0.012 | glycan array binding signal (z-score) [20]: -0.337 | glycan array binding signal (z-score) [13]: -0.412

B4: Dectin-1 (Homo sapiens), Q9BXN2 (protein)
chain: TMAIWRSNSGSNTLENGYFLSRNKENHSQPTQSSLEDSVTPTKAVKTTGVLSSPCPPNWIIYEKSCYLFSMSLNSWDGSKRQCWQLGSNLLKIDSSNELGFIVKQVSSQPDNSFWIGLSRPQTEVPWLWEDGSTFSSNLFQIRTTATQENPSPNCVWIHVSVIYDQLCSVPSYSICEKKFSM
glycan array binding signal (z-score) [21]: -0.145 | glycan array binding signal (z-score) [22]: -0.145 | glycan array binding signal (z-score) [23]: -0.145 | glycan array binding signal (z-score) [24]: -0.145 | glycan array binding signal (z-score) [4]: 0.976 | glycan array binding signal (z-score) [5]: 5 | glycan array binding signal (z-score) [6]: 9.53 | glycan array binding signal (z-score) [25]: -0.145 | glycan array binding signal (z-score) [26]: -0.145 | glycan array binding signal (z-score) [27]: -0.145 | glycan array binding signal (z-score) [28]: -0.145 | glycan array binding signal (z-score) [29]: -0.082

B5: Dectin-1 (Mus musculus), Q6QLQ4 (protein)
chain: EYGHNSGRNPEEKDNFLSRNKENHKPTESSLDEKVAPSKASQTTGGFSQPCLPNWIMHGKSCYLFSFSGNSWYGSKRHCSQLGAHLLKIDNSKEFEFIESQTSSHRINAFWIGLSRNQSEGPWFWEDGSAFFPNSFQVRNTAPQESLLHNCVWIHGSEVYNQICNTSSYSICEKEL
glycan array binding signal (z-score) [30]: -0.161 | glycan array binding signal (z-score) [31]: -0.206 | glycan array binding signal (z-score) [32]: -0.206 | glycan array binding signal (z-score) [33]: -0.182 | glycan array binding signal (z-score) [4]: 0.83 | glycan array binding signal (z-score) [5]: 5.77 | glycan array binding signal (z-score) [6]: 6.71 | glycan array binding signal (z-score) [34]: -0.182 | glycan array binding signal (z-score) [35]: -0.182 | glycan array binding signal (z-score) [36]: -0.13 | glycan array binding signal (z-score) [29]: -0.038

B6: DC-SIGNR (Homo sapiens), Q9H2X3 (protein)
chain: QVSKVPSSLSQEQSEQDAIYQNLTQLKAAVGELSEKSKLQEIYQELTQLKAAVGELPEKSKLQEIYQELTRLKAAVGELPEKSKLQEIYQELTRLKAAVGELPEKSKLQEIYQELTRLKAAVGELPEKSKLQEIYQELTELKAAVGELPEKSKLQEIYQELTQLKAAVGELPDQSKQQQIYQELTDLKTAFERLCRHCPKDWTFFQGNCYFMSNSQRNWHDSVTACQEVRAQLVVIKTAEEQNFLQLQTSRSNRFSWMGLSDLNQEGTWQWVDGSPLSPSFQRYWNSGEPNNSGNEDCAEFSGSGWNDNRCDVDNYWICKKPAACFRDE
glycan array binding signal (z-score) [11]: 1.64 | glycan array binding signal (z-score) [6]: -0.981
